{
  "source": "paper PMC7862700",
  "about": "“An all-to-all approach to the identification of sequence-specific readers for epigenetic DNA modifications on cytosine”",
  "data": [
    {"target": "ELF1 (Homo sapiens, UniProt P32519 1-619)", "sequence (P32519 whole entry)": "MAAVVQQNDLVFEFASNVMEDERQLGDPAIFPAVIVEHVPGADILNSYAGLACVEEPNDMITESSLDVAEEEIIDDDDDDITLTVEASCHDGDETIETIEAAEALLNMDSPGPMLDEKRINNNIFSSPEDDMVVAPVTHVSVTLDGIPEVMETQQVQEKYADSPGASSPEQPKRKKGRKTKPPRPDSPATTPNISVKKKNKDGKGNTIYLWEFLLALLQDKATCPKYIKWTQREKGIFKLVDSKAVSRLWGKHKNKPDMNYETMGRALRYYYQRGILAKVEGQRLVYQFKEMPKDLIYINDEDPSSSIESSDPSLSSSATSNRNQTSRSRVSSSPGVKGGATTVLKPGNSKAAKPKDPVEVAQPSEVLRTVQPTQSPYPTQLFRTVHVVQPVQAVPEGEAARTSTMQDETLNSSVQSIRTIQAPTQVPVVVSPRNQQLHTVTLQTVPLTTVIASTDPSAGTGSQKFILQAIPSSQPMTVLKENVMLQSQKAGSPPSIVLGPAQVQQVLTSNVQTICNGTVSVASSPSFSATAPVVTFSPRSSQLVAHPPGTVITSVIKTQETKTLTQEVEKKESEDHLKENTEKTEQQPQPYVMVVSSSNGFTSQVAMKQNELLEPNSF", "assay": "DAPPL (digital affinity profiling via proximity ligation, sequencing); 10 mM Tris-HCl pH 7.5, 50 mM NaCl, 1 mM DTT, 4% glycerol, room temperature, 30 min; GST-TFs on glutathione beads, 16-mer random dsDNA library, 0.1% formaldehyde crosslink after washing; high values mean tight binding", "settings": "protein: recombinant; tags: N-terminal GST; dsDNA, one strand shown", "outline": "(§1)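 In yeast, human transcription factors were expressed with a GST fusion, then pulled down on glutathione beads and given DNA barcodes. Pooled with a tag-only sample, they were exposed to 200 nmole of a 16-mer random double-stranded DNA library (Tris/NaCl/DTT/glycerol buffer, room temperature, 30 min), washed, crosslinked with 0.1% formaldehyde, proximity-ligated using BsaI/T4 ligase for 1 h at 37 °C, PCR-amplified and read on an Illumina NextSeq500. Each hexamer's frequency of reads for a factor, divided by the matching frequency for the tag-only sample, gives the binding signal.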", "values": [
      {"sequence": "CGCACC", "binding signal": "1.03 fold enrichment (6-mer frequency, TF over GST control)"},
      {"sequence": "CACCTG", "binding signal": "1.09 fold enrichment (6-mer frequency, TF over GST control)"},
      {"sequence": "GCAGCA", "binding signal": "1.03 fold enrichment (6-mer frequency, TF over GST control)"},
      {"sequence": "TCATTG", "binding signal": "1.03 fold enrichment (6-mer frequency, TF over GST control)"},
      {"sequence": "ATAGAC", "binding signal": "1.03 fold enrichment (6-mer frequency, TF over GST control)"}
    ]},
    {"target": "T1, EHF (Homo sapiens, UniProt Q9NZC4 1-300)", "T1 sequence": "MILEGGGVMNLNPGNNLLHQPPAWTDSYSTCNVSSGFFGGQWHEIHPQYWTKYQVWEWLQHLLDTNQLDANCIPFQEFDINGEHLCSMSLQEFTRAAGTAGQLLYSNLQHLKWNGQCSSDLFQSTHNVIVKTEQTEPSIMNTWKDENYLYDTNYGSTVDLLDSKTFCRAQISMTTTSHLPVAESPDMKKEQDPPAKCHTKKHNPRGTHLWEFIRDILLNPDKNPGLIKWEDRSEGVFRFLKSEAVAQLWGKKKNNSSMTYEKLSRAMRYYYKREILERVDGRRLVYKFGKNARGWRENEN", "assay": "DAPPL (digital affinity profiling via proximity ligation, sequencing); 10 mM Tris-HCl pH 7.5, 50 mM NaCl, 1 mM DTT, 4% glycerol, room temperature, 30 min; GST-TFs on glutathione beads, 16-mer random dsDNA library, 0.1% formaldehyde crosslink after washing; high values mean tight binding", "settings": "protein: recombinant; tags: N-terminal GST; dsDNA, one strand shown", "outline": "as §1", "values": [
      {"sequence": "CAAAAG", "binding signal": "1 fold enrichment (6-mer frequency, TF over GST control)"},
      {"sequence": "ACACCG", "binding signal": "1.03 fold enrichment (6-mer frequency, TF over GST control)"},
      {"sequence": "TAACGT", "binding signal": "1.02 fold enrichment (6-mer frequency, TF over GST control)"},
      {"sequence": "CACCGC", "binding signal": "1.08 fold enrichment (6-mer frequency, TF over GST control)"},
      {"sequence": "GCATAC", "binding signal": "1.01 fold enrichment (6-mer frequency, TF over GST control)"},
      {"sequence": "GATTGC", "binding signal": "1.02 fold enrichment (6-mer frequency, TF over GST control)"},
      {"sequence": "AACAGA", "binding signal": "1.06 fold enrichment (6-mer frequency, TF over GST control)"},
      {"sequence": "TCATTG", "binding signal": "1.03 fold enrichment (6-mer frequency, TF over GST control)"},
      {"sequence": "CCGGCG", "binding signal": "1.03 fold enrichment (6-mer frequency, TF over GST control)"}
    ]},
    {"target": "SPI1 (Homo sapiens, UniProt P17947 1-270)", "assay": "DAPPL (digital affinity profiling via proximity ligation, sequencing); 10 mM Tris-HCl pH 7.5, 50 mM NaCl, 1 mM DTT, 4% glycerol, room temperature, 30 min; GST-TFs on glutathione beads, 16-mer random dsDNA library, 0.1% formaldehyde crosslink after washing; high values mean tight binding", "settings": "protein: recombinant; tags: N-terminal GST; dsDNA, one strand shown", "outline": "as §1", "values": [
      {"sequence": "GCCATT", "binding signal": "1.03 fold enrichment (6-mer frequency, TF over GST control)"},
      {"sequence": "CAAAAG", "binding signal": "1.08 fold enrichment (6-mer frequency, TF over GST control)"},
      {"sequence": "TAACGT", "binding signal": "1.03 fold enrichment (6-mer frequency, TF over GST control)"},
      {"sequence": "TCGCGG", "binding signal": "1 fold enrichment (6-mer frequency, TF over GST control)"},
      {"sequence": "CACCGC", "binding signal": "1.01 fold enrichment (6-mer frequency, TF over GST control)"},
      {"sequence": "GTTAGC", "binding signal": "1.01 fold enrichment (6-mer frequency, TF over GST control)"},
      {"sequence": "ATAGAC", "binding signal": "1.02 fold enrichment (6-mer frequency, TF over GST control)"}
    ]},
    {"target": "SPIB (Homo sapiens, UniProt Q01892 1-262)", "sequence (Q01892 whole entry)": "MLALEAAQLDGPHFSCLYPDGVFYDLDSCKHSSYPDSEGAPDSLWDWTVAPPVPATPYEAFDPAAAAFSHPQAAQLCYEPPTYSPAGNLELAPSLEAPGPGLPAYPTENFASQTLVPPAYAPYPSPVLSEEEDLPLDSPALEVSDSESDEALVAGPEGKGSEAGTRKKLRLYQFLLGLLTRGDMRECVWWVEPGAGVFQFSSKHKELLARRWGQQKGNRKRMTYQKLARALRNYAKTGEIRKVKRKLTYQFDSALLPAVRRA", "assay": "DAPPL (digital affinity profiling via proximity ligation, sequencing); 10 mM Tris-HCl pH 7.5, 50 mM NaCl, 1 mM DTT, 4% glycerol, room temperature, 30 min; GST-TFs on glutathione beads, 16-mer random dsDNA library, 0.1% formaldehyde crosslink after washing; high values mean tight binding", "settings": "protein: recombinant; tags: N-terminal GST; dsDNA, one strand shown", "outline": "as §1", "values": [
      {"sequence": "ACACCG", "binding signal": "1.06 fold enrichment (6-mer frequency, TF over GST control)"},
      {"sequence": "CCGCGG", "binding signal": "1.04 fold enrichment (6-mer frequency, TF over GST control)"},
      {"sequence": "TCGCGG", "binding signal": "1.02 fold enrichment (6-mer frequency, TF over GST control)"},
      {"sequence": "GATTGC", "binding signal": "1.05 fold enrichment (6-mer frequency, TF over GST control)"},
      {"sequence": "GTTAGC", "binding signal": "1 fold enrichment (6-mer frequency, TF over GST control)"},
      {"sequence": "CACCTG", "binding signal": "1.03 fold enrichment (6-mer frequency, TF over GST control)"},
      {"sequence": "GCAGCA", "binding signal": "1.02 fold enrichment (6-mer frequency, TF over GST control)"},
      {"sequence": "CCGGCG", "binding signal": "1.15 fold enrichment (6-mer frequency, TF over GST control)"}
    ]},
    {"target": "T2, ELK3 (Homo sapiens, UniProt P41970 1-407)", "T2 sequence": "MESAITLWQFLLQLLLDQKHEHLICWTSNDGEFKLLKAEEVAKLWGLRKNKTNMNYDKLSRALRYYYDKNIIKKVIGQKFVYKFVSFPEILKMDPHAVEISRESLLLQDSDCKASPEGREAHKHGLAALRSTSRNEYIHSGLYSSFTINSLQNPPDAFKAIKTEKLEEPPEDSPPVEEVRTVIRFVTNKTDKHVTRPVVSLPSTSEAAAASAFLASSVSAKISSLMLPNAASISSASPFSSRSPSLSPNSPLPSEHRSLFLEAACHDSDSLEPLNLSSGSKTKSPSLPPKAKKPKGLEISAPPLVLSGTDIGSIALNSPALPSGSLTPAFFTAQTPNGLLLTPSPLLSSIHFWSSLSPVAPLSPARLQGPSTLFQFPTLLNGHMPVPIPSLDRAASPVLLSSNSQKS", "assay": "DAPPL (digital affinity profiling via proximity ligation, sequencing); 10 mM Tris-HCl pH 7.5, 50 mM NaCl, 1 mM DTT, 4% glycerol, room temperature, 30 min; GST-TFs on glutathione beads, 16-mer random dsDNA library, 0.1% formaldehyde crosslink after washing; high values mean tight binding", "settings": "protein: recombinant; tags: N-terminal GST; dsDNA, one strand shown", "outline": "as §1", "values": [
      {"sequence": "TAACGT", "binding signal": "1.08 fold enrichment (6-mer frequency, TF over GST control)"},
      {"sequence": "GTGTTA", "binding signal": "1.02 fold enrichment (6-mer frequency, TF over GST control)"},
      {"sequence": "CAAACG", "binding signal": "1.07 fold enrichment (6-mer frequency, TF over GST control)"},
      {"sequence": "CAATGA", "binding signal": "1.04 fold enrichment (6-mer frequency, TF over GST control)"},
      {"sequence": "CATCAA", "binding signal": "1.07 fold enrichment (6-mer frequency, TF over GST control)"},
      {"sequence": "CACCGC", "binding signal": "1.06 fold enrichment (6-mer frequency, TF over GST control)"},
      {"sequence": "CGCACC", "binding signal": "1.05 fold enrichment (6-mer frequency, TF over GST control)"},
      {"sequence": "GCATAC", "binding signal": "1.05 fold enrichment (6-mer frequency, TF over GST control)"},
      {"sequence": "CCGGCG", "binding signal": "1.02 fold enrichment (6-mer frequency, TF over GST control)"}
    ]},
    {"target": "T3, FEV (Homo sapiens, UniProt Q99581 1-238)", "T3 sequence": "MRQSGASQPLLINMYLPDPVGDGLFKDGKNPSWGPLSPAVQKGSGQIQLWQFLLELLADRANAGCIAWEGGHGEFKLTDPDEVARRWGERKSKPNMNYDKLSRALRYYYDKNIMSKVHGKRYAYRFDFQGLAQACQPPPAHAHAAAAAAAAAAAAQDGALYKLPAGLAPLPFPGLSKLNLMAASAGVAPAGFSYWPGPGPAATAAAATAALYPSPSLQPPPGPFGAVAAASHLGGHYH", "assay": "DAPPL (digital affinity profiling via proximity ligation, sequencing); 10 mM Tris-HCl pH 7.5, 50 mM NaCl, 1 mM DTT, 4% glycerol, room temperature, 30 min; GST-TFs on glutathione beads, 16-mer random dsDNA library, 0.1% formaldehyde crosslink after washing; high values mean tight binding", "settings": "protein: recombinant; tags: N-terminal GST; dsDNA, one strand shown", "outline": "as §1", "values": [
      {"sequence": "ACACCG", "binding signal": "1.26 fold enrichment (6-mer frequency, TF over GST control)"},
      {"sequence": "TCGCGG", "binding signal": "1.02 fold enrichment (6-mer frequency, TF over GST control)"},
      {"sequence": "CATCAA", "binding signal": "1 fold enrichment (6-mer frequency, TF over GST control)"},
      {"sequence": "CACCGC", "binding signal": "1.04 fold enrichment (6-mer frequency, TF over GST control)"},
      {"sequence": "GCCACC", "binding signal": "1.01 fold enrichment (6-mer frequency, TF over GST control)"},
      {"sequence": "GTTAGC", "binding signal": "1 fold enrichment (6-mer frequency, TF over GST control)"},
      {"sequence": "CCGGCG", "binding signal": "1.25 fold enrichment (6-mer frequency, TF over GST control)"}
    ]}
  ]
}
